Source: PubChem
Rows were chosen to be rich in hits. Some 3.7% of all compounds tested hit in one or more screens of this group.
Anthrax LF inh2 = Bacillus anthracis LF protease inhibitors, primary screen, biochemical, multiplex microsphere, MLPCN library; Lethal factor (Bacillus anthracis), P15917; inhibition, % at 10 µM; multiplex microsphere protease cleavage assay; 0.12% of 360,000 active; also: plate controls were buffer without enzyme for full effect and enzyme alone for no effect
Autofluor counter = compound fluorescence in toxin protease inhibitor counterscreen | compound autofluorescence counterscreen, microsphere flow cytometry; active compounds read high | fluorescence intensity (test concentration not listed) | 3.1% of 360,000 active | AID 624483; in the data active = fluorescence intensity above about 16000; inconclusive = no clear call, values can overlap the other calls
BoNT A protease = BoNT/A light chain protease inhibitors, primary screen, biochemical, flow cytometry, MLPCN library. multiplex microsphere protease substrate cleavage. inhibition, % at 10 µM. Botulinum neurotoxin type A light chain protease (Clostridium botulinum A str. ATCC 3502). AID 588499, 2011. 0.17% of 360,000 active; also: plate controls were buffer without enzyme for full effect and enzyme alone for no effect
BoNT-F LC inh = BoNT/F light chain protease inhibitors, primary screen, biochemical, flow cytometry, MLPCN library; Botulinum neurotoxin type F light chain protease (Clostridium botulinum); Multiplex microsphere protease cleavage assay; inhibition, % at 10 µM; 0.22% of 360,000 active; AID 588497, 2011; in the data active = inhibition above about 35%, passing the limit was not always enough; inconclusive = no clear call, values can overlap the other calls; also: plate controls were buffer without enzyme for full effect and enzyme alone for no effect
MazEF act = activators of E. coli MazEF toxin-antitoxin RNase, primary screen, biochemical, fluorescence, uHTS; FAM/BHQ RNA-DNA oligo cleavage fluorescence, 5 h; Endoribonuclease toxin MazF (Escherichia coli (strain K12)), P0AE70; activation, % at 20 µM; AID 504720, 2011; 0.32% of 350,000 active; in the data active = activation above about 50%
Target sequence (P0AE70 whole entry, looked up): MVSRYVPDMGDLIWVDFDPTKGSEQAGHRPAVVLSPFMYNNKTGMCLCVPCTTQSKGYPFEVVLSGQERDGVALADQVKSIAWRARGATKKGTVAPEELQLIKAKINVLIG
* marks the source's active call; other numbers are inactive results; u = inconclusive; x = not tested or not shown; + = active, no number. Rule as the data show it, unless noted: active = inhibition above about 30%; inconclusive = no clear call, values can overlap the other calls; inactive = below that.

SMILES | Anthrax LF inh2 | Autofluor counter | BoNT A protease | BoNT-F LC inh | MazEF act
O=S(=O)(Nc1ccc2c(c1)nc1n2CCN(Cc2ccccc2)C1)c1ccc(F)cc1 | 3 | 24166* | 2 | -12 | 9
COc1ccc([C@H]2CC(=O)C[C@@H](CCn3cc(-c4ccc(F)cc4)nn3)O2)cc1 | -3 | 5900 | 0 | 4 | x
CN1C(=O)CC(N2CCC(c3nc4ccccc4s3)CC2)C1=O (configuration not stated) | 1 | 4687 | 1 | -8 | 3
CCC(=O)Nc1ccc(NC(=O)c2ccco2)c(OC)c1 | -3 | 4538 | 1 | 13 | 3
CCn1c(SCC(=O)NCc2ccc3c(c2)OCO3)nnc1-c1c[nH]c2ccccc12 | -1 | 3148 | 0 | -5 | 3
Cc1cc(/C=C2\SC(=S)NC2=O)c(C)n1C1CC1 | 3 | 20502* | 1 | 3 | -6
CCSc1nnc([C@H](Cc2ccccc2)NC(=O)OC(C)(C)C)o1 | -1 | 23861* | 0 | -2 | 0
CN(C)C=Nc1nonc1-c1ccccc1 | -8 | 6004 | -1 | 1 | 8
COC(=O)c1sc(=S)n(-c2cc(F)ccc2F)c1N | 0 | 19767* | -1 | -2 | -4
COC(=O)n1c(=O)oc2cc(S(=O)(=O)N3CCOCC3)ccc21 | -8 | 20705* | 4 | 12 | 1
Cc1ccccc1NC(=O)NCCCN1CCCC1 | -1 | 22559* | u | 1 | 0
Cn1nc(C(C)(C)C)cc1NC(=O)C1(C)CCN1C(=O)C1(c2ccccc2)CC1 (configuration not stated) | -1 | 3507 | 0 | 0 | x
COC(=O)C(c1cc(OC)c(O)c(OC)c1)(N1CCNC(C)C1)C(F)(F)F (configuration not stated) | -5 | 18737* | 3 | 4 | 9
O=C(O)c1ccc(C=NN2CCCCCC2)cc1 | 5 | 3907 | 0 | -2 | 8
CC(Sc1ncnc2sccc12)C(=O)Nc1ccc(C(N)=O)cc1 (configuration not stated) | 4 | 4264 | 0 | -6 | 54*
Cn1c(=O)oc2cc(S(=O)(=O)N3CCC4(CC3)OCCO4)ccc21 | -2 | 22987* | 3 | 3 | -55
Cc1cc(C(=O)NCCC2=CCCCC2)no1 | -8 | 25954* | -9 | -10 | 10
O=C(C1CCN(S(=O)(=O)c2cccs2)CC1)N1CCCCC1 | x | x | x | x | 7
O=C(NC1CCCCC1)C1(c2ccccc2)CC1(Cl)Cl (configuration not stated) | 1 | 2161 | 0 | 10 | -8
O=C(NCc1ccncc1)C12CC3CC(CC(C3)C1)C2 | -1 | 3203 | 0 | -4 | 3
CCN1C(=O)/C(=C/c2ccc(C)s2)NC1=S | 7 | 2768 | 6 | -5 | 9
Nn1c(SCc2cccc(C(F)(F)F)c2)nnc1-c1ccco1 | 1 | 6915 | u | -2 | 9
CCOC(=O)N1CCN(C(=O)C2CCC(=O)N2C(C)C)CC1 (configuration not stated) | 0 | 22385* | 4 | 1 | 0
CC1(C)CC(=O)C=C(C#CC2(O)CCCCC2)C1 | -12 | 3702 | 0 | -4 | 6
COc1ccc(NC(=O)c2cc(C3CCCCN3C(=O)OCc3ccccc3)on2)c(C)c1 (configuration not stated) | -2 | 3826 | 0 | 5 | x
SMILES | Anthrax LF inh2 | Autofluor counter | BoNT A protease | BoNT-F LC inh | MazEF act
Brc1ccccc1OCCCn1cnc2ccccc21 | -1 | 19986* | 1 | 3 | -5
COc1ccc(C2C(C(C)=O)=C(O)C(=O)N2c2cccnc2)c(OC)c1 (configuration not stated) | -4 | 16553* | -1 | -2 | 1
O=C(/C=C/c1ccco1)NC(=S)Nc1ccccc1N1CCCC1 | -2 | 1990 | 0 | -5 | 10
CCCn1c(=S)[nH]c2cc(OC)c(OC)cc2c1=O | -1 | 22976* | -1 | -2 | 7
O=C(CN1CCCc2ccccc21)Nc1cc(S(=O)(=O)N2CCCC2)ccc1Cl | -2 | 4378 | 1 | -8 | -11
Cc1ccc(/C=C2\CCOC2=O)cc1 | 13 | 3611 | 4 | 35* | -1
COc1cc(NS(=O)(=O)c2cc(NC(C)=O)ccc2OC)c(OC)cc1NC(=O)c1ccccc1 | -1 | 3204 | 2 | -1 | 5
Cc1cc2n(n1)C(c1cn(-c3ccccc3)nc1C)Nc1ccccc1-2 (configuration not stated) | -1 | 22907* | u | -1 | -10
Nc1ccccc1CCc1ccccc1N | -4 | 2907 | 0 | -1 | 4
CCOC(=O)c1ccc(S(=O)(=O)N2CCN(Cc3cc4c(cc3O)OCO4)CC2)cc1 | -15 | 2922 | 0 | -7 | -6
Cc1cccc(-c2ccc3c(c2)C2CC3CCN2Cc2ccc3c(c2)OCO3)c1 (configuration not stated) | -3 | 3826 | 0 | -2 | -8
OCCNc1nc(-c2ccccc2)c2cc(Cl)ccc2n1 | 2 | 3998 | 2 | 3 | -7
C[C@H](CO)N1C[C@H](C)[C@@H](CN(C)C(=O)NC2CCCCC2)Oc2ccc(NC(=O)CCC(F)(F)F)cc2C1=O | -5 | 2904 | 0 | -1 | 1
Cc1cc2c(c(=O)n1CCN(C)C)C(c1ccc(Br)cc1)C(C#N)=C(N)O2 (configuration not stated) | -2 | 3269 | 0 | 2 | -2
CN(C)CCNC(=O)c1ccccc1 | -18 | 20030* | 2 | 4 | -4
CCOc1c(Cl)cc(C(=O)Nc2ccccc2C(=O)O)cc1Cl | -3 | 19009* | u | 2 | -5
Cc1oc2ccc(OC(=O)COc3c(F)c(F)c(F)c(F)c3F)cc2c1C(=O)OC(C)C | -1 | 2247 | 0 | -6 | -13
O=C(CSc1nnc(CNc2ccc(Cl)cc2)o1)Nc1nc2ccccc2s1 | -2 | 25121* | u | -7 | 2
CC(C)COC(=O)N1CCCCC1c1cc(C(=O)NCc2ccc(F)cc2)no1 (configuration not stated) | -8 | 3424 | 0 | -1 | x
CN(C)S(=O)(=O)c1ccc(/C(O)=C2/C(=O)C(=O)N(Cc3cccnc3)C2c2ccncc2)cc1 (configuration not stated) | -3 | 17829* | -3 | -7 | 3
Cc1ccc(-n2[nH]c(=O)c3cccnc32)cc1 | -5 | 16502* | -2 | -3 | 4
O=C(O)c1ccc2c(c1)NC(=O)C(N1CCCC1)S2 (configuration not stated) | -4 | 15935 | 1 | 2 | -2
